Active and inactive are the calls of the source.

The values that follow come from PubChem BioAssay.

One assay addresses Albumin (Bos taurus) (UniProt P02769). The assay is described as follows: compounds binding labelled BSA control protein – biochemical, small-molecule microarray, Alexa647 label, 635/667 nm fluorescence, artefact control for SMM control protein annotation, profiling panel (AID 1118).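 Note: score merges 667 nm emission intensity and signal-to-noise per printed compound spot.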 As to conditions: BSA-A647 binding, fluorescence 635 nm, higher = more signal.
The nature of assay [1]: probe aXIP binding to arrayed compounds – biochemical, NeuroSMM set, 635/667 nm fluorescence, primary screen (AID 1119).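 Note: probe is the protein aXip251-270 applied at 1 µg/mL to compound-printed slides; binding of probe to printed compounds measured as 667 nm fluorescence plus signal to noise.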 Particulars: small-molecule microarray, higher = more signal, called active from +8 up or from −8 down.
Assay [2] in a line: probe aNOTCH3 binding on compound microarray – biochemical, small-molecule microarray, 635/667 nm fluorescence, primary screen (AID 1120).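 Note: probe is a biotin-tagged antibody raised against NOTCH3 rather than NOTCH3 protein; score merges spot fluorescence near 667 nm with spot signal to noise.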 As to conditions: higher = more signal.
Assay [3] in a line: probe aNOTCH2 binding on compound microarray – biochemical, small-molecule microarray, 635/667 nm fluorescence, primary screen (AID 1121).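 Note: score merges feature fluorescence read at 667 nm with its signal to noise.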 As to conditions: higher = more signal.
Assay [4] has as its target Carbonic anhydrase 2 (Homo sapiens) (UniProt P00918). The assay is described as follows: compounds binding carbonic anhydrase 2 – biochemical, small-molecule microarray, Alexa647-labelled CAII, profiling panel (AID 1122). As to conditions: CAII-A647 binding fluorescence, higher = more signal.
The nature of assay [5]: COS7 lysate on small-molecule microarray, probe aHis, 635 nm (AID 1123).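 Note: z-score combines 667nm fluorescence intensity with signal-to-noise per printed compound spot.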 As to conditions: COS7 cell lysate, fluorescence, higher = more signal.
Assay [6] is described as follows: probe aLAP1 signal on lysate-treated microarray – cell lysate, small-molecule microarray, COS7 lysate, primary screen (AID 1124).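 Note: lysate comes from COS7 cells expressing LAP1 and is applied at 0.3 µg/mL; score merges spot fluorescence near 667 nm with signal-to-noise over triplicate slides.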 As to conditions: probe aLAP1, fluorescence, higher = more signal.
The test system of another assay is Sam68 (KHDRBS1). The assay is described as follows: compounds binding KHDRBS1 protein – biochemical, small-molecule microarray, 635 nm fluorescence, primary screen (AID 1125).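 Note: score merges 667 nm channel intensity with signal to noise over triplicate slides.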 Particulars: higher = more signal.
Assay [7] has as its system Chordin-like protein 2 (CHRDL2). The assay is described as follows: compounds binding chordin-like 2 – biochemical, small-molecule microarray, 635 nm fluorescence, primary screen (AID 1126).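 Note: printed compound slides probed with Chrdl2 protein at 4 µg/mL for 1 h at 4 C; score merges 667 nm emission intensity with signal to noise over three replicate slides.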 Particulars: fluorescence 635 nm, higher = more signal.
Assay [8] concerns the target Concanavalin-A (Canavalia ensiformis) (UniProt P02866). Kind of assay: compounds binding concanavalin A lectin – biochemical, small-molecule microarray, Alexa647 label, 635 nm, artefact control for SMM control protein annotation, primary screen (AID 1127).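 Note: z combines 667 nm emission intensity with signal-to-noise across three replicate slides.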 Particulars: ConA-A647 binding fluorescence, higher = more signal.
Assay [9] can be described thus: compounds binding Alexa647 anti-His antibody – biochemical, small-molecule microarray, 635 nm fluorescence, artefact control for SMM control protein annotation, primary screen (AID 1128).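 Note: score merges feature fluorescence with signal-to-noise for each printed compound spot.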 Particulars: higher = more signal.
The test system of assay [10] is Human papillomavirus type 1a E7 protein (residues 1-88). The assay is described as follows: HPV1a E7 small-molecule binders, primary screen, biochemical, small-molecule microarray, residues 1-88, 635 nm (AID 1129). As to conditions: small-molecule microarray binding, fluorescence 635 nm; higher = more signal.
In assay [11] the target is Focal adhesion kinase 1 (Homo sapiens) (UniProt Q05397). Kind of assay: PTK2 protein binding on printed compound slides – biochemical, small-molecule microarray, 635/667 nm fluorescence, BSA, DTT, primary screen (AID 1130).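 Note: composite of spot emission at 667 nm and signal to noise over triplicate slides.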 Particulars: 635 nm fluorescence, higher = more signal.
Chain of Focal adhesion kinase 1 (Homo sapiens) (Q05397 whole entry, looked up): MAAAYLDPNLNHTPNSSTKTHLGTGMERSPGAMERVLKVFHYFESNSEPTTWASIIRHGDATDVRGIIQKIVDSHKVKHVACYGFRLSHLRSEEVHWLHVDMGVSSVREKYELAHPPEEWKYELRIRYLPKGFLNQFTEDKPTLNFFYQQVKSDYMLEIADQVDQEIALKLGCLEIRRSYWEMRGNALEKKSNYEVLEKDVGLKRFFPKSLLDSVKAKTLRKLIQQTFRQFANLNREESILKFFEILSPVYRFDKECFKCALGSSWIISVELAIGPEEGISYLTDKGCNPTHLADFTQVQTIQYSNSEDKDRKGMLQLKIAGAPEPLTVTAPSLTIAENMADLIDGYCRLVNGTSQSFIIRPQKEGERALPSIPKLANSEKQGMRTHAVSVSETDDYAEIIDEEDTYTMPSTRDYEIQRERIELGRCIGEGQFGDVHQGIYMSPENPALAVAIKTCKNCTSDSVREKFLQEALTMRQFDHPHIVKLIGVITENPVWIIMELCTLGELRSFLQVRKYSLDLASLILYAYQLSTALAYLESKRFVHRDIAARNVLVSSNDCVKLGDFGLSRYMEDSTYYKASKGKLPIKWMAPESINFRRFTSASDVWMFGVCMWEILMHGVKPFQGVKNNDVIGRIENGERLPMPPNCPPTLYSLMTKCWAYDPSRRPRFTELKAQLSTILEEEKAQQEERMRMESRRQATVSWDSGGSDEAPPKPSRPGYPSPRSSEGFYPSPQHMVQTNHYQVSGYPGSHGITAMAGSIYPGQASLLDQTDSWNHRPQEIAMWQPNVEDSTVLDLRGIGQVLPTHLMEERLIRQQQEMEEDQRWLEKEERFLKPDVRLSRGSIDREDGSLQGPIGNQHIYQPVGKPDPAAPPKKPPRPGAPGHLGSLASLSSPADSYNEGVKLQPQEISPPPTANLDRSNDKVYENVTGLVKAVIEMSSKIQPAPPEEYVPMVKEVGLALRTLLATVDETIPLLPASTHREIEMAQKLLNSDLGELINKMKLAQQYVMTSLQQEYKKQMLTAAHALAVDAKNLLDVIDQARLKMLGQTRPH
The subject of assay [12] is Fibrinogen (Alexa647-labelled). The assay is described as follows: Alexa647-fibrinogen binding to printed small molecules – biochemical, small-molecule microarray, 635/667 nm fluorescence, artefact control for SMM control-protein annotation, profiling panel (AID 1131).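 Note: z-score merges 667 nm fluorescence with per-spot signal-to-noise over triplicate slides.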 As to conditions: fibrinogen-A647 binding fluorescence, higher = more signal.
The target in assay [13] is Follistatin (Homo sapiens) (UniProt P19883). Kind of assay: FST protein binding to printed compounds – biochemical, small-molecule microarray, 635/667 nm fluorescence, primary screen (AID 1132). Particulars: 635 nm fluorescence, higher = more signal.
Chain of Follistatin (Homo sapiens) (P19883 whole entry, looked up): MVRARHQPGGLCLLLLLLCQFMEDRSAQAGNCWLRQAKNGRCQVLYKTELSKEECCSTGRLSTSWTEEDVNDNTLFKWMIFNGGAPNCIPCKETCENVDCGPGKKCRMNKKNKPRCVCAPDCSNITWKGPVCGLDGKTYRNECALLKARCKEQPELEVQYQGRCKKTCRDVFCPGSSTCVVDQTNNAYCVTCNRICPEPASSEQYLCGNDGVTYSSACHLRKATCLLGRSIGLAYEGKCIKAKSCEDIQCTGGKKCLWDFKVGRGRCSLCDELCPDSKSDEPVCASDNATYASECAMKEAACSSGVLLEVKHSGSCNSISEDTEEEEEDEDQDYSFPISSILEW
The target of assay [14] is Fibroblast growth factor 2 (Homo sapiens) (UniProt P09038). Kind of assay: basic fibroblast growth factor binding to printed compounds – biochemical, small-molecule microarray, 635/667 nm fluorescence, primary screen (AID 1133). As to conditions: FGF2, fluorescence 635/667, higher = more signal.
Chain of Fibroblast growth factor 2 (Homo sapiens) (P09038 whole entry, looked up): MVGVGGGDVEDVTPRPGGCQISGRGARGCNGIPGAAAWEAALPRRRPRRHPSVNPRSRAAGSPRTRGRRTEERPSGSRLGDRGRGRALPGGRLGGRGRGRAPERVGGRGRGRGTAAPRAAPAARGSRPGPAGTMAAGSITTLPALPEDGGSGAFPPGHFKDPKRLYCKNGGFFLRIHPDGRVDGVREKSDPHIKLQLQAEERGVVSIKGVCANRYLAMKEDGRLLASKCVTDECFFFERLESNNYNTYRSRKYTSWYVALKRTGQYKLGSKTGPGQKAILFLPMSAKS
A short description of assay [15]: JC-1 mitochondrial potential readout, lung cancer cells – cell-based, A549, JC-1 fluorescence, basal, 24 h, 100 nL, profiling panel (AID 1138).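 Note: A549 lung adenocarcinoma cells under basal conditions with no added stimulus; test concentration not given here.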 As to conditions: higher = more signal.
For a further assay, the system named is Lefty1. The assay is described as follows: Lefty1 protein binding to printed compounds – biochemical, small-molecule microarray, 635/667 nm fluorescence, primary screen (AID 1139). Particulars: fluorescence 635/667, higher = more signal.
Assay [16] has as its system wheat germ agglutinin (Triticum aestivum), Alexa647-labelled. The assay is described as follows: Alexa647-WGA lectin binding to printed small molecules – biochemical, small-molecule microarray, 635/667 nm fluorescence, artefact control for SMM control-protein annotation, profiling panel (AID 1140).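 Note: score merges 667 nm feature emission with signal to noise over triplicate slides.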 As to conditions: WGA-A647 binding, 635 nm fluorescence, higher = more signal.

Assay [17] deals with Luciferin 4-monooxygenase (Photinus pyralis) (UniProt P08659). The assay is described as follows: inhibition of purified Photinus pyralis luciferase – biochemical, luminescence, purified enzyme, 2006 set, primary screen (AID 1141).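 Note: cell-free assay with purified firefly luciferase at 100 ng per well in PBS; test concentration not given here.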 Particulars: purified firefly luciferase, SteadyGlo luminescence, 30 min; higher = more signal, called active from +8 up or from −8 down.
Chain of Luciferin 4-monooxygenase (Photinus pyralis) (P08659 whole entry, looked up): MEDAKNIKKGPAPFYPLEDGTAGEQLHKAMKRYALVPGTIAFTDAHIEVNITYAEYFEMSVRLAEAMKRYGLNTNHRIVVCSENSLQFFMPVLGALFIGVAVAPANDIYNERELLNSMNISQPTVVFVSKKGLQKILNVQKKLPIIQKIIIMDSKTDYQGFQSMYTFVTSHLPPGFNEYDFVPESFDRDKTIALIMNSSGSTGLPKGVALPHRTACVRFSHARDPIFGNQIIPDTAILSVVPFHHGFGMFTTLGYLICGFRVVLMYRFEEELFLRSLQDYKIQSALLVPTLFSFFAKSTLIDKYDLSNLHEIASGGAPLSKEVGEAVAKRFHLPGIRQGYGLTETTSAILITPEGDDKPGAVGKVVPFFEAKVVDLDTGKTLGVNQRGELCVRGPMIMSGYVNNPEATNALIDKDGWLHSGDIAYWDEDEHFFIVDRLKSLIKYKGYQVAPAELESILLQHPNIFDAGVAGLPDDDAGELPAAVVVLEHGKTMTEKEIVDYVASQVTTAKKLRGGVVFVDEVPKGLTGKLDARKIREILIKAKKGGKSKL

Chain of Albumin (Bos taurus) (P02769 whole entry, looked up): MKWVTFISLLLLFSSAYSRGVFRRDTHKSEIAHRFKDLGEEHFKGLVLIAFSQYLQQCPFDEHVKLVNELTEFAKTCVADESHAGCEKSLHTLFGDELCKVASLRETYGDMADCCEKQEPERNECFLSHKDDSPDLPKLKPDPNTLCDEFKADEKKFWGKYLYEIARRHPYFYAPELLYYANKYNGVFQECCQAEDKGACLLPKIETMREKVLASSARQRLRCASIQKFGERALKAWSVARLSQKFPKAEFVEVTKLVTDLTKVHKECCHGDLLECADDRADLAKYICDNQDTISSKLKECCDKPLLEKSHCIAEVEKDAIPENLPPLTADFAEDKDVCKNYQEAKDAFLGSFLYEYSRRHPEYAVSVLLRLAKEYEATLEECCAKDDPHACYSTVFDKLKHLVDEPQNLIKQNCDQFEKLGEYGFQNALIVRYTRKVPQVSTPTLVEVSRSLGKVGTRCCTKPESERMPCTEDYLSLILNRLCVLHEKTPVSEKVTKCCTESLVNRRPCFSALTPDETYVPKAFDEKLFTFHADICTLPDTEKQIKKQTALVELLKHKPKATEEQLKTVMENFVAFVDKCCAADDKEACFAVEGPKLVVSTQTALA
Chain of Concanavalin-A (Canavalia ensiformis) (P02866 whole entry, looked up): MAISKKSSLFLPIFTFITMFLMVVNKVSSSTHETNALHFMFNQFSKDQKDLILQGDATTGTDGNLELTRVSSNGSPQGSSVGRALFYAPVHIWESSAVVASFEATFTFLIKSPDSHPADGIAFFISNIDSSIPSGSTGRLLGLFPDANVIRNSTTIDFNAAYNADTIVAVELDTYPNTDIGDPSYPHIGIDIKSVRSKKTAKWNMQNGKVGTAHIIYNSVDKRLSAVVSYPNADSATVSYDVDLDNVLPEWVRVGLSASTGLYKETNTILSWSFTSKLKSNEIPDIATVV

For `C=CC[C@]1(C(N)=O)N=C(c2ccc(OCCCO)cc2)O[C@H]1c1ccccc1N=[N+]=[N-]`, the composite z-score is 0.601 in the assay with Albumin (Bos taurus); 0.067 in [2]; -0.0586 in [3]; 0.79 in assay [4]; 2.53 in [5]; 0.87 in assay [6]. The composite z-score in the assay with Sam68 (KHDRBS1) was 0.994; in [7] it was 0.783; in assay [8], 0.883; in assay [9], 1.98; in [10] it was 0.766; in assay [11], -0.336. For the same molecule, the composite z-score in assay [12] was 0.753; in [13] it was 1.12; in [14] it was 0.812; in the assay on Lefty1 it was -0.0005; in assay [16] it was 0.762. Moreover, the composite Z-score in assay [1] was 1.13 (inactive). For the same molecule, the results for the z-score in assay [15] and in assay [17] were 1.62 and -14.1 (active), respectively.

With `CN1C(=O)C2C=CC(C(O)c3ccc(I)cc3)N(N(c3ccccc3)c3ccccc3)C2C1=O` (stereo not given), the composite z-score with Albumin (Bos taurus) is 0.626; in assay [2] it was -0.0328; in assay [3], 0.0129; in [4], 0.243; in assay [5], 0.307; in [6], 0.249. Further, the composite z-score in the assay on Sam68 (KHDRBS1) was -0.397; in assay [7] it was 0.0635; in [8] it was 0.326; in assay [9], -0.456; in [10] it was -0.0563; in assay [11], -0.164. Moreover, the composite z-score was 0.25 in assay [12]; 0.524 in [13]; -0.394 in assay [14]; -0.432 with Lefty1; 0.536 in [16]. Also, in [1], the composite Z-score was 0.263 (inactive). The z-score is 1.74 in assay [15] and 0.899 (inactive) in [17].

As for `CC[C@H]1C2=C3C(CC[C@H]4C(OCc5ccc(F)cc5C(F)(F)F)OC[C@](C)([C@@H]34)N(C(=O)OC(C)(C)C)C2)C(COC(C)=O)C1COC(C)=O` (stereo not given in full), the composite z-score worked out at 0.761 with Albumin (Bos taurus); 0.335 in [2]; 0.173 in assay [3]; 0.345 in [4]; 2.76 in assay [5]; 0.2 in [6]. The composite z-score in the assay with Sam68 (KHDRBS1) was 1.29; in [7], -1.23; in [8], 0.957; in [9], 1.3; in assay [10], 1.17; in assay [11], 0.178. Also, the composite z-score is 0.945 in assay [12]; 0.165 in assay [13]; -1.19 in assay [14]; -0.256 in the assay on Lefty1; 0.509 in assay [16]. For the same molecule, the composite Z-score in [1] was -0.0238 (inactive). In addition, the z-score in assay [15] is 1.74; in assay [17] it was 1.17 (inactive).

Turning to `CC[C@@H](O[Si](C#C[Si](C(C)C)(C(C)C)C(C)C)(C(C)C)C(C)C)c1cn([C@H](CO)Cc2ccccc2)nn1`, the composite z-score with Albumin (Bos taurus) was 0.239; in [2], -0.0077; in assay [3] it was -0.0995; in assay [4], 0.409; in assay [5], 0.398; in [6] it was 0.0485. For the same molecule, the composite z-score in the assay on Sam68 (KHDRBS1) was 1.09; in [7] it was 0.414; in assay [8], 0.346; in [9], 0.0554; in assay [10], 0.339; in assay [11] it was 0.324. The composite z-score is 0.412 in [12]; 0.448 in assay [13]; 0.729 in assay [14]; 1.21 in the assay on Lefty1; 0.884 in assay [16]. Besides, the composite Z-score in [1] was 0.133 (inactive). For the same molecule, the z-score was -0.208 in assay [15] and 0.635 (inactive) in assay [17].

With `CCCCCCc1nc(Cc2cc(OC)c(OC)c(OC)c2)c(C)c2c1[Si](C(C)C)(C(C)C)OC2`, the composite z-score in the assay with Albumin (Bos taurus) is -0.287; in [2], -0.13; in assay [3], -0.178; in assay [4], -0.0168; in assay [5], 0.0854; in [6] it was -0.251. Besides, the composite z-score with Sam68 (KHDRBS1) is 0.294; in assay [7] it was 0.19; in assay [8] it was 0.0356; in assay [9], 0.0303; in assay [10] it was 0.127; in assay [11], -0.38. Besides, the composite z-score in [12] is -0.24; in assay [13], 0.281; in [14], 0.444; with Lefty1, 0.267; in assay [16], 0.108. Moreover, the composite Z-score in assay [1] is 0.108 (inactive). Besides, the z-score in assay [15] is 0.374; in assay [17], -0.123 (inactive).

`CC[C@@H](O[Si](C#C[Si](C(C)C)(C(C)C)C(C)C)(C(C)C)C(C)C)c1cn(Cc2cccc(Cl)c2)nn1`: the composite z-score is 0.0711 with Albumin (Bos taurus); -0.119 in [2]; -0.0495 in [3]; 0.226 in assay [4]; 0.233 in assay [5]; 0.773 in assay [6]. Moreover, the composite z-score in the assay on Sam68 (KHDRBS1) is 1.04; in assay [7], 0.451; in assay [8], 0.68; in assay [9], 0.448; in assay [10], 0.79; in [11], 0.357. The composite z-score in [12] was found to be 0.377; in assay [13], 0.371; in assay [14] it was 0.46; with Lefty1, 0.809; in assay [16], 0.23. The composite Z-score in [1] is -0.0359 (inactive). Also, the z-score in assay [15] was -0.153; in assay [17], 0.433 (inactive).
